{
  "source": "the supplement of paper PMC11732987",
  "about": "“Enantioselective OTUD7B fragment discovery through chemoproteomics screening and high-throughput optimisation” (Communications Chemistry, 2025)",
  "data": [
    {"compound": "ClCC(=O)NC1CCCc2ccccc12", "assay": "log2 ratio of Biotin-Ahx-Ub-VS probe labelling (compound/DMSO); higher = less target engagement, active = hit call of the paper (q ≤ 0.05, log2 ratio ≤ -1)", "details": "compound concentration: 200uM; treatment time: 3 h", "procedure,_shortened": "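Compound at 50 or 200 µM, or DMSO, was applied for 3 h in triplicate to HEK293T lysate (495 µg per sample, Tris/CHAPS/IGEPAL buffer with protease inhibitors), after which Biotin-Ahx-Ub-VS was added at 0.5 µM final for 1 h. The labelled DUBs were pulled down with NeutrAvidin, digested with LysC and trypsin, and run by diaPASEF LC-MS/MS. Ratios are averaged base-two logs of compound over DMSO from median-normalised label-free quantities by unpaired t-test, counting only proteins with at least 2 unique peptides.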", "values": [
      {"target": "USP54 (UniProt Q70EL1)", "log2 ratio of Biotin-Ahx-Ub-VS probe labelling": "0.0905 (inactive)"},
      {"target": "UniProt Q5T2D3", "sequence (Q5T2D3 whole entry)": "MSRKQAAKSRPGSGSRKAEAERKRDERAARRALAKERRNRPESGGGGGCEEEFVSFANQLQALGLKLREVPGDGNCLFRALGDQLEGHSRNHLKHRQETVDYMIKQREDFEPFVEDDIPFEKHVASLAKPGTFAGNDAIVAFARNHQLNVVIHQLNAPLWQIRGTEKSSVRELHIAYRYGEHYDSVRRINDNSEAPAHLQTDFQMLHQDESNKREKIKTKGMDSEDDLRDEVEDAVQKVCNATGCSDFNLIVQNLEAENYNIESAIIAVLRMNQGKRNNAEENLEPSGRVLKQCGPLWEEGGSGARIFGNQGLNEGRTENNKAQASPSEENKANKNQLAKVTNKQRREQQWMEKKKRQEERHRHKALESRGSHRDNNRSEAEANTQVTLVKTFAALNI", "log2 ratio of Biotin-Ahx-Ub-VS probe labelling": "0.0818 (inactive)"},
      {"target": "USP28 (UniProt Q96RU2)", "log2 ratio of Biotin-Ahx-Ub-VS probe labelling": "-0.626 (inactive)"},
      {"target": "UniProt Q70EL2", "sequence (Q70EL2 whole entry)": "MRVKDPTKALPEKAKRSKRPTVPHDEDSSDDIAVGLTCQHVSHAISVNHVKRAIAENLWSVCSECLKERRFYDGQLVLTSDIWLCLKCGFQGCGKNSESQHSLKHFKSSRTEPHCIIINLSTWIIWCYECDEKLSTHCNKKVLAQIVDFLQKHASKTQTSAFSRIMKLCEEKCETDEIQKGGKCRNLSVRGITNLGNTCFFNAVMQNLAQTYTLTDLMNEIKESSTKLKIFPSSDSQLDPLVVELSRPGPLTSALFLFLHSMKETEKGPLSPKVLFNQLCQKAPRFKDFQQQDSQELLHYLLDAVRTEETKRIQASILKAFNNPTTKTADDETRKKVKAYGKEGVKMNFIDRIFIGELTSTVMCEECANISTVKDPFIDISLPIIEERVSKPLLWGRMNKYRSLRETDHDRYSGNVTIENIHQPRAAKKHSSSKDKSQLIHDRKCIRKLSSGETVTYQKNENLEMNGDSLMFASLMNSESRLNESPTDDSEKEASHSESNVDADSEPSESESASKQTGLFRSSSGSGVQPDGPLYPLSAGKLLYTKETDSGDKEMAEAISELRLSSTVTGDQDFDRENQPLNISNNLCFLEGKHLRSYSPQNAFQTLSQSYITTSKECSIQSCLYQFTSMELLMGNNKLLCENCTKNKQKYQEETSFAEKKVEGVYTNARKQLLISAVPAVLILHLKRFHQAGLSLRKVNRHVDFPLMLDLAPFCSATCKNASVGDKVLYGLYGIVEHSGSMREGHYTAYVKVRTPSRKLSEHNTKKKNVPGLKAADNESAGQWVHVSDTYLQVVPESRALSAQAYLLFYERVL", "log2 ratio of Biotin-Ahx-Ub-VS probe labelling": "-0.673 (inactive)"},
      {"target": "USP22 (UniProt Q9UPT9)", "sequence (Q9UPT9 whole entry)": "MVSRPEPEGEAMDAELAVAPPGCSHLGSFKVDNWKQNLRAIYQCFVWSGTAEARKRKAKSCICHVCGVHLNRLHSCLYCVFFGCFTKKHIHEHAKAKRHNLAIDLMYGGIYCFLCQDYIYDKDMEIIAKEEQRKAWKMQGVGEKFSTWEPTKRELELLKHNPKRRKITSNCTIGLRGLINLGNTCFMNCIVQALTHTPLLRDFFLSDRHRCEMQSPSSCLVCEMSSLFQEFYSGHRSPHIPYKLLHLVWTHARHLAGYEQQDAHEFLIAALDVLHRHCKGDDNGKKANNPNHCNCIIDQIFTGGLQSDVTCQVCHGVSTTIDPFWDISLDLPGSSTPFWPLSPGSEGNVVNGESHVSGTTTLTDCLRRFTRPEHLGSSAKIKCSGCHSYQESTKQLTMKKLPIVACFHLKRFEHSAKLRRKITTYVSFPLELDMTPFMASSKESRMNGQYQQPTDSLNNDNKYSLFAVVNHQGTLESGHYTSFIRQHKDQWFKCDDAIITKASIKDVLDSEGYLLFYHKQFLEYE", "log2 ratio of Biotin-Ahx-Ub-VS probe labelling": "-0.0777 (inactive)"},
      {"target": "OTUD6B (UniProt Q8N6M0)", "log2 ratio of Biotin-Ahx-Ub-VS probe labelling": "-0.0737 (inactive)"},
      {"target": "EIF3F (UniProt O00303)", "log2 ratio of Biotin-Ahx-Ub-VS probe labelling": "0.0219 (inactive)"},
      {"target": "USP36 (UniProt Q9P275)", "log2 ratio of Biotin-Ahx-Ub-VS probe labelling": "0.171 (inactive)"},
      {"target": "USP16 (UniProt Q9Y5T5)", "log2 ratio of Biotin-Ahx-Ub-VS probe labelling": "-0.472 (inactive)"},
      {"target": "UCHL5 (UniProt Q9Y5K5)", "sequence (Q9Y5K5 whole entry)": "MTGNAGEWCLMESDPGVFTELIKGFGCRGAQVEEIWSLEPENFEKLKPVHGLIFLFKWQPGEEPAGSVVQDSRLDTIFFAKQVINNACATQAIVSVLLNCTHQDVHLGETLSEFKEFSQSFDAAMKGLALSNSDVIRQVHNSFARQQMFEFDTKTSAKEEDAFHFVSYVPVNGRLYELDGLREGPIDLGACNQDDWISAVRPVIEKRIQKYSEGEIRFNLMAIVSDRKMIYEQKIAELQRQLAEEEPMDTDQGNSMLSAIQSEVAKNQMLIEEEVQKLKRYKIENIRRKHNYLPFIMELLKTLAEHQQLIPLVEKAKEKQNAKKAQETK", "log2 ratio of Biotin-Ahx-Ub-VS probe labelling": "-0.0853 (inactive)"},
      {"target": "OTUD7B (UniProt Q6GQQ9)", "log2 ratio of Biotin-Ahx-Ub-VS probe labelling": "-5.65 (active)"},
      {"target": "USP14 (UniProt P54578)", "log2 ratio of Biotin-Ahx-Ub-VS probe labelling": "0.154 (inactive)"},
      {"target": "USP7 (UniProt Q93009)", "log2 ratio of Biotin-Ahx-Ub-VS probe labelling": "-0.205 (inactive)"},
      {"target": "USP34 (UniProt Q70CQ2)", "log2 ratio of Biotin-Ahx-Ub-VS probe labelling": "-0.268 (inactive)"},
      {"target": "OTUB1 (UniProt Q96FW1)", "log2 ratio of Biotin-Ahx-Ub-VS probe labelling": "-0.0215 (inactive)"},
      {"target": "USP9X (UniProt Q93008)", "log2 ratio of Biotin-Ahx-Ub-VS probe labelling": "-0.0252 (inactive)"},
      {"target": "COPS5 (UniProt Q92905)", "log2 ratio of Biotin-Ahx-Ub-VS probe labelling": "0.0648 (inactive)"},
      {"target": "USP10 (UniProt Q14694)", "log2 ratio of Biotin-Ahx-Ub-VS probe labelling": "0.139 (inactive)"},
      {"target": "USP46 (UniProt P62068)", "sequence (P62068 whole entry)": "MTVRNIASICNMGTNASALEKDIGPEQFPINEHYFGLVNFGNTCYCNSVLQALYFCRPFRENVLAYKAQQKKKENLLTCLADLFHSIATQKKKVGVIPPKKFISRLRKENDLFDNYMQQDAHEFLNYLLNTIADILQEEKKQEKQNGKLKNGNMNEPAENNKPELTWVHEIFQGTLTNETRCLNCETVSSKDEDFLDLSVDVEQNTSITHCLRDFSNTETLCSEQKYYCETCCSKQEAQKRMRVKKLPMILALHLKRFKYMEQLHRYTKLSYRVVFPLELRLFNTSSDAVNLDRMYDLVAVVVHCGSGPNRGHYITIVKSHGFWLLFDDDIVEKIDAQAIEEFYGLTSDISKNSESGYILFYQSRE", "log2 ratio of Biotin-Ahx-Ub-VS probe labelling": "-0.257 (inactive)"},
      {"target": "YOD1 (UniProt Q5VVQ6)", "log2 ratio of Biotin-Ahx-Ub-VS probe labelling": "0.159 (inactive)"},
      {"target": "BAP1 (UniProt Q92560)", "sequence (Q92560 whole entry)": "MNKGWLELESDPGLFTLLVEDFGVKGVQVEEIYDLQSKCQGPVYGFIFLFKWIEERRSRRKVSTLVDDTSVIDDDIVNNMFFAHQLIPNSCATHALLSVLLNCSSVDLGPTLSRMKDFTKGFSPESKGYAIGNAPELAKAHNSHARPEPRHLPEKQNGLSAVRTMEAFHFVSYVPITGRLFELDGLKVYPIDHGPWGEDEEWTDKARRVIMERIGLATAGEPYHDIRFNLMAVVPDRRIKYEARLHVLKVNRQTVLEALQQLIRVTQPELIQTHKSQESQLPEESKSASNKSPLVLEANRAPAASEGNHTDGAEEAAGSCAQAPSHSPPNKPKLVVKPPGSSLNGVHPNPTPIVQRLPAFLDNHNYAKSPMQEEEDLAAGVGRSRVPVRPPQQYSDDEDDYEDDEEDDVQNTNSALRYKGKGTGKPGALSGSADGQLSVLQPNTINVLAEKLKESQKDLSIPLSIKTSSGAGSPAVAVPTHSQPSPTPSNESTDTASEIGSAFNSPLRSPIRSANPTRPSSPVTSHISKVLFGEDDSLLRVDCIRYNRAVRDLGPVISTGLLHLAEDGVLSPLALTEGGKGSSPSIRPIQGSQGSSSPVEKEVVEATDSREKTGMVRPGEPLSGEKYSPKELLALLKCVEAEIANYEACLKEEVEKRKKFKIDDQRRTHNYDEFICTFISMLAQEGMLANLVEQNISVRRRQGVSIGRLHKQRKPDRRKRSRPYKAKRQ", "log2 ratio of Biotin-Ahx-Ub-VS probe labelling": "-1.23 (active)"},
      {"target": "UniProt P51784", "sequence (P51784 whole entry)": "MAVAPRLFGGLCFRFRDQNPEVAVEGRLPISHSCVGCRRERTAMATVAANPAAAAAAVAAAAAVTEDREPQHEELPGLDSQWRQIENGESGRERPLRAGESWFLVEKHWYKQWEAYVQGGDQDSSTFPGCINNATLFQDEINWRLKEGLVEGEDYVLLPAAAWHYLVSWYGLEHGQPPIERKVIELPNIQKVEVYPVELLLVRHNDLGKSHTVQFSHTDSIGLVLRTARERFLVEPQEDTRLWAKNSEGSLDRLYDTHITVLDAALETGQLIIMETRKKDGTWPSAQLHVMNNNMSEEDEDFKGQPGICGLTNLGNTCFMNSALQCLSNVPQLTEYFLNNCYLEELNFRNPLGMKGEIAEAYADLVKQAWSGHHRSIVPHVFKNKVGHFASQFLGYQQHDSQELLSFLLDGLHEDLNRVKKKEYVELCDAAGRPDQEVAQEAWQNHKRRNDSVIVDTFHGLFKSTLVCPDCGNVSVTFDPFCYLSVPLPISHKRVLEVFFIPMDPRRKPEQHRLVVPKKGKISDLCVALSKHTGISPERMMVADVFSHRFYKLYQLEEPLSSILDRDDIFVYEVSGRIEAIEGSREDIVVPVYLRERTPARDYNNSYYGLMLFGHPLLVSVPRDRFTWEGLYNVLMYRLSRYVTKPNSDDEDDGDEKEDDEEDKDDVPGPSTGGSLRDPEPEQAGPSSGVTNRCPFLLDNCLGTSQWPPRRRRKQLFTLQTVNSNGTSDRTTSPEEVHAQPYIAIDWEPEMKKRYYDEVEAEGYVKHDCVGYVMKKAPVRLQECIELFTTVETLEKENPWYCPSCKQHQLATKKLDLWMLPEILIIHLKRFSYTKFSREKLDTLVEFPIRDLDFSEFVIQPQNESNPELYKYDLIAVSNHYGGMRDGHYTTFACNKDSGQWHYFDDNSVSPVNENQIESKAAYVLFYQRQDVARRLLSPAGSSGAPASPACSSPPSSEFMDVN", "log2 ratio of Biotin-Ahx-Ub-VS probe labelling": "0.032 (inactive)"},
      {"target": "USP25 (UniProt Q9UHP3)", "log2 ratio of Biotin-Ahx-Ub-VS probe labelling": "0.0737 (inactive)"},
      {"target": "UniProt Q9UGI0", "sequence (Q9UGI0 whole entry)": "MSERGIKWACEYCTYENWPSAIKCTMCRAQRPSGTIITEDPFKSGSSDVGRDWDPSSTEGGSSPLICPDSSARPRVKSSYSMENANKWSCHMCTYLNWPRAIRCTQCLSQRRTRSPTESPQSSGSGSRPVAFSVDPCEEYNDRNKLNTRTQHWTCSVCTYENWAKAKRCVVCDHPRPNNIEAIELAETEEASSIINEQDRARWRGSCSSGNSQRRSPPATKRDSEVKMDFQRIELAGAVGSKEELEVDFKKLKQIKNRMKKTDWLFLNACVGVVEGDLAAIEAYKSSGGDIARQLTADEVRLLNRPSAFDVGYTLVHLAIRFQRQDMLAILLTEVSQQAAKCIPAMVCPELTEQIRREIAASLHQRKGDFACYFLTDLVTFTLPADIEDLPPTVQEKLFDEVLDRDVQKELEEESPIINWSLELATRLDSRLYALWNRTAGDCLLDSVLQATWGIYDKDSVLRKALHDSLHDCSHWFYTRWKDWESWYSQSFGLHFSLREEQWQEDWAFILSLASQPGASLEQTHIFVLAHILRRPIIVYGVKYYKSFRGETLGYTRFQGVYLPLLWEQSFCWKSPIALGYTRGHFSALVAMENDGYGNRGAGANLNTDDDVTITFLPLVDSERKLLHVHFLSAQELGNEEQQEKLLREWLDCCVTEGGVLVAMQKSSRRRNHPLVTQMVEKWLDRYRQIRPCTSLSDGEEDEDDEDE", "log2 ratio of Biotin-Ahx-Ub-VS probe labelling": "-0.346 (inactive)"}
    ]}
  ]
}
